Bioassay records (PubChem)
NS1 inh: qHTS Assay for Inhibitors of Influenza NS1 Protein Function; Potency, µM (titrated, usually from 46.1 µM), inactives show top-dose activity, positive = more growth; 270,000 compounds, 0.4% hits; AID 2326, 2010; calls by dose curve; further: potency means the concentration at half of the fitted maximal effect; actives are rising curves; nearly all actives have a fitted effect of over 50% in size
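Read-out: OD600 growth recovery of NS1-expressing budding yeast. Cells grown overnight at 30C in -URA glucose medium, washed, resuspended and diluted 1:100 in 2% galactose assay medium, pH 6.0. Same strain lacking NS1 served as positive control.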
Cycloheximide cs: Cycloheximide Counterscreen for Small Molecule Inhibitors of Shiga Toxin; cell reporter, cycloheximide protein synthesis inhibition counterscreen; max response, %; 300,000 compounds, 12% hits; AID 2314, 2010; in the data active means max response mostly above about 13%, no sharp cut-off; inactive means mostly below about 14%; further: read at 38.3 µM for the half of the compounds with a filed dose; 0% is about no effect
Shiga inhibitor: A qHTS for Small Molecule Inhibitors of Shiga Toxin; inhibition, % at 38.7 µM; 290,000 compounds, 9.2% hits; Vero cells, Shiga toxin protein synthesis inhibition reporter; in the data active means inhibition mostly above about 28%, no sharp cut-off; inactive means mostly below about 43%; further: 0% is about no effect
Pf growth 96h: Primary qHTS for delayed death inhibitors of the malarial parasite plastid, 96 hour incubation; 320,000 compounds, 6.9% hits; P. falciparum luciferase reporter growth, 96 h; Potency, µM (titrated, usually from 28.7 µM), inactives show at the top dose activity change, negative = inhibition, usual class: inhibitors; further: potency means the concentration at half of the fitted maximal effect; on the % scale 0 is the no-effect control and ±100 the full control effect
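Two parasite generations (96 h, 37 C, 5% CO2) of compound exposure in infected erythrocytes (0.05% parasitemia, 2% hematocrit). Luciferase-reporter P. falciparum; decreased luminescence indicates inhibited growth, aimed at apicoplast-acting delayed death.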
Pf growth 48h: Primary qHTS for delayed death inhibitors of the malarial parasite plastid, 48 hour incubation; P. falciparum luciferase growth in erythrocytes, 48 h; Potency, µM (highest dose often 28.7 µM), for inactives: at the top dose activity change, negative = inhibition, actives largely listed as inhibitors; 310,000 compounds, 5.9% hits; further: potency means the concentration at half of the fitted maximal effect; on the % scale 0 is the no-effect control and ±100 the full control effect
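Firefly luciferase activity from engineered P. falciparum reports growth; inhibitors lower the luminescent signal. Cultures contained 2% hematocrit erythrocytes at 0.1% final parasitemia.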
* = called active by the depositor; i = inactive; ? = inconclusive; . = no result given; [ ] = dose if it differs, or a comment. Hits are enriched below; roughly 21% of the tested compounds scored in any of these assays. Unless noted, the call rests on the fitted dose curve; in most records, active means well fitted inhibition curve with a large enough effect; inconclusive means small, poorly fitted or top-dose-only effect, or another doubt; inactive means no such curve, though single readings can be large or run the other way.

SMILES | NS1 inh | Cycloheximide cs | Shiga inhibitor | Pf growth 96h | Pf growth 48h
COC(=O)[C@@H]1[C@H]2C[C@H]3c4[nH]c5ccccc5c4CCN3C[C@@H]2CC[C@@H]1O | -3% | -4 | -4 | ? | 2%
CCOC(=O)c1ccc(NC(=O)NC2CCN(CC(=O)NCc3ccc4c(c3)OCO4)CC2)cc1 | -4% | 4 | 2 | 27% | ?
NS(=O)(=O)c1ccc2nc(NC(=O)CS(=O)(=O)c3ccccc3)sc2c1 | 2% | -3 | -5 | 25% | 0%
COc1ccccc1N1CCN(C(=O)C(CC(C)C)NC(=O)C2CCCCC2)CC1 (stereo not given) | -9% | -5 | 21 | -5% | -24%
CCOC(=O)c1nnn(-c2nonc2N)c1CN(C)Cc1ccccc1 | -9% | -4 | -14 | . | 5%
O=C1CC[C@@H](CN(Cc2ccccn2)Cc2nc(Cc3cccc(C(F)(F)F)c3)no2)N1 | -3% | -2 | -12 | 26% | -4%
CCCCc1c(C)c2ccc(OCC(C)=O)cc2oc1=O | -73% | 30* | 100* | 15% | 47%
COc1cc(SC#N)ccc1N=Cc1c(C)[nH]n(-c2cccc3ccccc23)c1=O | -2% | 5 | -19 | 0.74µM* | 9.3µM*
CN1CCN(c2ccccc2/C=C2/C(=O)Nc3ccccc32)CC1 | 1% | -3 | -2 | ? | -13%[0.00184 µM]
CN(CCc1ccccn1)c1ncnc2[nH]ncc12 | -1% | 19 | 33* | 3% | 41%
O=C(NC(=S)N1CCN(c2ccccc2)CC1)c1ccc(S(=O)(=O)N2CCOCC2)cc1 | -14% | 1 | 5 | ? | ?
O=C1N(Cc2cccnc2)C[C@@H]2C[C@@H](c3cccc(C(F)(F)F)c3)N3CCC[C@@]123 | 7% | 0 | -7 | 10µM* | ?
O=C(NCCc1ccccc1)C1CCC(=O)N1C1CCCC1 (stereo not given) | -2% | 6 | 28 | 25% | 13%
COc1ccc(Cc2nc3ccc(C(=O)NCc4cc(C)no4)cc3o2)cc1 | 3% | 57* | 66* | 115% | ?
CC(=O)Nc1ccc(OC(=O)c2cccs2)cc1 | -5% | 34* | 71* | . | 16%
COc1ccccc1C1C2CCCCC2(O)CCN1CC(=O)Nc1ccccc1 (stereo not given) | -1% | 3 | 4 | ? | ?
O=C(Nc1ccc(F)cc1)c1ccc2c(=O)n3c(nc2c1)CCCCC3 | -2% | 24* | 52* | 4.7µM* | 87%
O=C(c1ccc(S(=O)(=O)N2CCCCCC2)cc1)N1CCN(c2ccccn2)CC1 | -31% | -1 | 5 | . | 13µM*
Cc1ccc(C(CC(=O)O)NC(=O)CN2C(=O)c3ccccc3C2=O)cc1 (stereo not given) | 10% | -4 | -2 | 3% | -6%
CCOC(=O)c1c(CC(C)C)csc1NC(=O)c1ccccc1C(=O)O | 18% | 1 | 20 | 41% | 36%
NC(=O)Nc1ccc(Cl)cc1 | -4% | -2 | 17 | 35% | 90%
CC(=O)Nc1ccc(NS(=O)(=O)c2ccccc2)c2ccccc12 | 8% | -2 | 2 | 5% | .
O=C(c1cc2nc(-c3cccs3)cc(C(F)(F)Cl)n2n1)N1CCCc2ccccc21 | 15% | 14 | 47 | ? | ?
COc1ccc(Nc2cnn(-c3nc4ccccc4s3)c(=O)c2Cl)cc1 | -28% | 48* | 76* | ? | 73%
COc1cc(C(=O)NC(C)c2ccc(S(N)(=O)=O)cc2)ccc1OCC(=O)N1CCOCC1 (stereo not given) | 10% | -2 | -3 | 5% | 59%
SMILES | NS1 inh | Cycloheximide cs | Shiga inhibitor | Pf growth 96h | Pf growth 48h
COc1ccccc1N1CCN(C2CCCN(Cc3cccc(O)c3)C2)CC1 (stereo not given) | -9% | 0 | -3 | 1.2µM* | ?
O=C(c1ccc(F)c(S(=O)(=O)N2CCOCC2)c1)N1CCN(c2ccc(F)cc2)CC1 | . | . | . | 6.6µM* | ?
c1cn2cc(CN3CCOCC3)nc2s1 | 3% | -6 | -17 | ? | -4%
Cc1cccc(-c2cnn(-c3ccccc3)c2N)c1 | -34% | 44* | 101* | 200% | 126%
CCOc1ccc(N2CC(C(=O)NCc3nnnn3-c3ccc(C)c(C)c3)CC2=O)cc1 (stereo not given) | -20% | 3 | -3 | 3% | -20%
COc1ccc(NC(=O)C2CC(c3ccc(OC)c(OC)c3)=NO2)cc1OC (stereo not given) | 0% | 1 | -15 | 13µM* | -4%
CCC(=O)NCCc1nc2cc(NC(=O)c3cccc([N+](=O)[O-])c3)ccc2n1C | 2% | 17 | 37 | -39% | 7%
COc1ccc(OC)c(CCNC(=O)c2ccc3c(c2)N(Cc2ccccc2)CCS3)c1 | 31% | 6 | 11 | 13µM* | ?
CCOc1ccc(S(=O)(=O)N(C)CC(=O)N2CCCC2)cc1 | -7% | 3 | -19 | 0% | 5%
CCN(CC)C(=O)c1cccc(NC(=O)c2cc(C3CC3)nc3c2cnn3C(C)C)c1 | . | . | . | 5.2µM* | ?
COc1ccc(OC)c(-c2csc(NC(=O)c3ccc(OCC4CCCO4)cc3)n2)c1 (stereo not given) | 7% | 39* | 40* | 12µM* | ?
CC(OC(=O)Cn1cnc2ccccc2c1=O)C(=O)NCc1ccccc1 (stereo not given) | . | . | . | 20% | ?
N/C(=N\OC(=O)Cc1ccccc1)c1ccc(Br)cc1 | -14% | 53* | 104* | 9% | 42%
O=C(N/N=C/c1c(O)ccc2ccccc12)c1ccc(Br)o1 | -18% | 18* | -2 | 3% | ?
COc1ccc(C)cc1NCC(=O)Nc1ccc(C(C)(C)C)cc1 | -2% | -2 | -7 | 9.3µM* | ?
O=C(Nc1ccccc1C(=O)NC1CCCCC1)c1ccco1 | 9% | -3 | -4 | ? | -22%
O=C(CN1C(=O)NC2(CCCC2)C1=O)OCc1cc(=O)n2cc(Br)ccc2n1 | 4% | 48* | 67* | 46% | 1%
Cc1ccc(S(=O)(=O)N2CCCCC2)cc1C(=O)Nc1ncn[nH]1 | 1% | -5 | 28 | -8% | -10%
CC(=O)N1CC[n+]2c(-c3ccc(Cl)cc3)csc21 | 17% | -5 | -14 | 28% | -8%
OCCN1CCN(CC(O)COCC2COc3ccccc3O2)CC1 (stereo not given) | . | 1 | 4 | 4% | 11%
O=C(CSc1nc2ccccc2c(=O)n1-c1ccc(F)cc1)Nc1ccc(Cl)c(S(=O)(=O)N2CCOCC2)c1 | ? | -3 | -15 | 5.9µM* | 9.3µM*
Nc1ccc2nc(SCC(=O)N3CCN(c4ccccc4)CC3)sc2c1 | -3% | 3 | -11 | ? | -15%
Nc1nc(-c2ccco2)nn1C(=O)CCc1ccccc1 | -4% | 7 | -5 | 5% | 10%
c1ccc(C2CC(c3ccccc3)n3c(nc4ccccc43)N2)cc1 (stereo not given) | 4% | 7 | 2 | ? | ?
c1ccc(N2CCN(c3ncccn3)CC2)cc1 | -17% | 22* | 25 | 52% | 54%
COC(=O)Cc1ccc(NC(=O)c2ccccc2Br)cc1 | -1% | 15* | 50 | 17% | 5%
